Test results as given in PubChem BioAssay (EPA / NIEHS).
Records with an inconclusive call do not appear. The source made the active and inactive calls. The calls were made as follows, unless noted: active = hit-call score of the fitted dose curve at least 0.9, where 1 is the maximum; inactive = score below 0.9.

Experiments:
[1] = APR_HepG2_CellCycleArrest_1hr: Apredica 1-hour HepG2 Assay for Cell Cycle Arrest (AID 2282666); settings: high-content imaging, actives raise or lower the signal
In short: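 HepG2 cells exposed for 1 h to 0.39–200 uM compound (0.5% DMSO). Fixed, Hoechst-stained nuclei imaged by ArrayScan; DNA content quantified by Cell Cycle analysis; bidirectional fit against DMSO.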

[2] = ACEA_ER_80hr: ACEA Biosciences xCELLigence Real-Time Cell Analysis on Estrogen Receptor Agonism for Proliferation (AID 2282667; active = hit-call score of the fitted dose curve at least 0.9, where 1 is the maximum); settings: T47D proliferation, impedance (xCELLigence), 80 h
In short: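 T-47D cells monitored by electrical impedance (xCELLigence) with compound present throughout; 80 h timepoint, positive-direction fitting versus DMSO. Eight-point 1:4 dilutions from 100 uM final, duplicate plates.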

[3] = APR_HepG2_CellLoss_1hr: Apredica 1-hour HepG2 Assay for Cell Loss (AID 2282668); settings: high-content imaging;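 also: curves fitted both ways against DMSO so gain or loss of cells counts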
In short: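 HepG2 cells were treated for 1 h with compound at 0.39–200 uM, in duplicate, in 0.5% DMSO. After formaldehyde fixation, Hoechst 33342-stained nuclei were imaged on an ArrayScan to count cells. Data were fitted bidirectionally versus DMSO.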

[4] = APR_HepG2_MicrotubuleCSK_1hr: Apredica 1-hour HepG2 Assay for Microtubule CSK Stabilty (AID 2282669); settings: HepG2 microtubule cytoskeleton imaging, actives raise or lower the signal
In short: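 HepG2 cells exposed 1 h to 0.39–200 uM compound (0.5% DMSO, duplicates), then formaldehyde-fixed, permeabilized and immunostained for alpha-tubulin with Hoechst nuclei. Imaged by ArrayScan high-content analysis; bidirectional fit versus DMSO.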

[5] = APR_HepG2_NuclearSize_1hr: Apredica 1-hour HepG2 Assay for Nuclear Size (AID 2282670); settings: high-content imaging, actives raise or lower the signal
In short: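 HepG2 cells dosed 1 hr with 0.39–200 uM compound (0.5% DMSO), formaldehyde-fixed, Hoechst 33342-stained and imaged at 20x; nuclear diameter from nuclear stain, fitted bidirectionally against DMSO.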

[6] = APR_HepG2_P-H2AX_1hr: Apredica 1-hour HepG2 Assay for H2AX Phosphorylation (AID 2282673); settings: high-content imaging, actives raise or lower the signal
In short: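 HepG2 dosed 1 hr at 0.39-200 uM (0.5% DMSO final), duplicate. Fixed in 3.7% formaldehyde, Triton permeabilized, immunostained for phospho-histone H2A.x (1:200) with Hoechst 33342; ArrayScan 20x imaging, bidirectional fit vs DMSO.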

[7] = APR_HepG2_MitoMass_1hr: Apredica 1-hour HepG2 Assay for Mitochondrial Mass (AID 2282674); settings: high-content imaging, actives raise or lower the signal
In short: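 HepG2 cells dosed 1 hr with 0.39-200 uM compound (0.5% DMSO), duplicate wells. Mitochondria stained with 250 nM MitoTracker Red CMXRos for 30 min before formaldehyde fixation, imaged at 20x by ArrayScan; bidirectional fit versus DMSO.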

[8] = APR_HepG2_MitoMembPot_1hr: Apredica 1-hour HepG2 Assay for Mitochondrial Membrane Potential (AID 2282675); settings: imaging, actives raise or lower the signal
In short: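 HepG2 cells dosed 1 hour with 0.39–200 uM compound in duplicate, 0.5% DMSO final. MitoTracker Red CMXRos (250 nM, 30 min) loaded before formaldehyde fixation; fluorescence quantified by high-content imaging, bidirectional fitting versus DMSO.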

[9] = APR_HepG2_MitoticArrest_1hr: Apredica 1-hour HepG2 Assay for Mitotic Arrest (AID 2282672); settings: high-content imaging, actives raise or lower the signal
In short: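 HepG2 cells exposed 1 hr to compounds at 0.39–200 uM (0.5% v/v DMSO final), then fixed in 3.7% formaldehyde and immunostained for phospho-histone H3 with Hoechst 33342. Mitotic arrest scored by automated fluorescence imaging, fitted bidirectionally versus DMSO.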

[10] = APR_HepG2_p53Act_1hr: Apredica 1-hour HepG2 Assay for p53 Activation (AID 2282671); settings: high-content imaging, actives raise or lower the signal
In short: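 HepG2 cells treated 1 h with compound at 0.39–200 uM (10 concentrations, duplicate) in 0.5% DMSO. Formaldehyde-fixed, permeabilised cells immunostained for p53 with Hoechst 33342; high-content imaging, bidirectional fit versus DMSO.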

Measured: AC50

C#CCN1C(=O)COc2cc(F)c(N3C(=O)C4=C(CCCC4)C3=O)cc21
not listed: [9] | [10]
inactive: all other assays above

COC(=O)c1ccccc1S(=O)(=O)NC(=O)Nc1nc(C)nc(OC)n1
inactive: [1] | [3] | [4] | [9] | [6] | [8]

CCOC1Oc2ccc(OS(C)(=O)=O)cc2C1(C)C (configuration not stated)
inactive: [1] | [2] | [3] | [4] | [6] | [8]

Cc1[nH]c(=O)n(C(C)(C)C)c(=O)c1Cl
inactive: [1] | [2] | [3] | [4] | [6] | [8]

CNC(=O)/C=C(\C)OP(=O)(OC)OC
not listed: [5] | [7] | [10]
inactive: all other assays above

CNC(=O)Oc1cccc(N=CN(C)C)c1
inactive: [1] | [3] | [4] | [5] | [6] | [8]

CC(C)(C)C(O)C(Oc1ccc(Cl)cc1)n1cncn1 (configuration not stated)
inactive: [1] | [3] | [4] | [5] | [6] | [8]

CC1(C)C(C=C(Cl)Cl)C1C(=O)OC(C#N)c1ccc(F)c(Oc2ccccc2)c1 (configuration not stated)
not listed: [2] | [7] | [10]
inactive: all other assays above

N#CN
inactive: [1] | [2] | [3] | [4] | [6] | [8]

CC[C@H](C)[C@H]1O[C@]2(C=C[C@@H]1C)C[C@@H]1C[C@@H](C/C=C(\C)[C@@H](O[C@H]3C[C@H](OC)[C@@H](O[C@H]4C[C@H](OC)[C@@H](O)[C@H](C)O4)[C@H](C)O3)[C@@H](C)/C=C/C=C3\CO[C@@H]4[C@H](O)C(C)=C[C@@H](C(=O)O1)[C@]34O)O2 (tested in a mixture with another compound)
inactive: [1] | [3] | [4] | [5] | [8]
active: [6] 22.5 µM | [7] 26.8 µM

CCc1ccc(C(=O)NN(C(=O)c2cc(C)cc(C)c2)C(C)(C)C)cc1
inactive: [1] | [3] | [4] | [5] | [6] | [8]

COP(=S)(OC)Oc1ccc(SC)c(C)c1
active: [8] 59.1 µM
inactive: [1] | [3] | [4] | [9] | [6]

COc1nn(CSP(=S)(OC)OC)c(=O)s1
inactive: [1] | [3] | [4] | [5] | [6] | [8]

OCCOc1ccccc1
not listed: [2] | [5] | [7]
inactive: all other assays above

Clc1ccccc1-c1nnc(-c2ccccc2Cl)nn1
inactive: [1] | [2] | [3] | [4] | [6] | [8]

COP(=O)(OC)OC=C(Cl)Cl
not listed: [5] | [9] | [10]
inactive: all other assays above

O=[N+]([O-])/N=C1\NCCN1Cc1ccc(Cl)nc1
inactive: [1] | [2] | [3] | [4] | [6] | [8]

CCCN(CCOc1c(Cl)cc(Cl)cc1Cl)C(=O)n1ccnc1
not listed: [2] | [7] | [10]
inactive: all other assays above

O=[N+]([O-])c1c(Cl)c(Cl)c(Cl)c(Cl)c1Cl
not listed: [2] | [5] | [10]
inactive: all other assays above

COP(=S)(OC)Oc1ccc([N+](=O)[O-])cc1
not listed: [2] | [5] | [10]
inactive: all other assays above

CNC(=O)CSP(=S)(OC)OC
not listed: [7] | [10]
inactive: all other assays above

O=C1c2ccccc2C(=O)N1SC(Cl)(Cl)Cl
inactive: [1] | [3] | [4] | [5] | [6] | [8]

O=C(NC(=O)c1c(F)cccc1F)Nc1ccc(OC(F)(F)C(F)OC(F)(F)F)c(Cl)c1 (configuration not stated)
not listed: [5] | [7] | [10]
inactive: all other assays above

CCC(C)Nc1c([N+](=O)[O-])cc(C(C)(C)C)cc1[N+](=O)[O-] (configuration not stated)
not listed: [10]
inactive: all other assays above

CCCN(CCC)c1c([N+](=O)[O-])cc(C(F)(F)F)cc1[N+](=O)[O-]
not listed: [7] | [10]
inactive: all other assays above

CN1CSC(=S)N(C)C1
not listed: [2] | [9] | [10]
inactive: all other assays above

O=S1OCC2C(CO1)C1(Cl)C(Cl)=C(Cl)C2(Cl)C1(Cl)Cl (configuration not stated)
inactive: [1] | [3] | [4] | [6] | [7]
active: [8] 118 µM

CCOCN(C(=O)CCl)c1c(C)cccc1CC
inactive: [1] | [3] | [4] | [6] | [8]

C[C@H]1[C@H](c2ccc(Cl)cc2)SC(=O)N1C(=O)NC1CCCCC1
inactive: [1] | [3] | [4] | [6] | [8]

COC(=O)c1ccccc1CS(=O)(=O)NC(=O)Nc1nc(OC)cc(OC)n1
inactive: [1] | [3] | [4] | [6] | [8]

CCOc1nc(NC)nc(NC(=O)NS(=O)(=O)c2ccccc2C(=O)OC)n1
inactive: [1] | [3] | [4] | [6] | [7] | [8]

COC(=O)c1ccccc1S(=O)(=O)NC(=O)N(C)c1nc(C)nc(OC)n1
inactive: [1] | [3] | [4] | [6] | [8]

CNC(=O)Oc1ccccc1OC(C)C
inactive: [1] | [3] | [4] | [6] | [7] | [8]

CC(C)(C)C(O)/C(=C\c1ccc(Cl)cc1Cl)n1cncn1 (configuration not stated)
inactive: [1] | [3] | [4] | [6] | [8]

O=C(Nc1ccccc1)Nc1cnns1
inactive: [1] | [3] | [4] | [6] | [7]
active: [8] 76.2 µM

CCN(CC)C(=O)SCc1ccc(Cl)cc1
inactive: [1] | [3] | [4] | [6] | [8]

ClC1C(Cl)C(Cl)C(Cl)C(Cl)C1Cl (configuration not stated)
inactive: [1] | [3] | [4] | [6] | [8]

Oc1cc(Cl)ccc1Oc1ccc(Cl)cc1Cl
active: [1] 118 µM | [3] 114 µM | [6] 99.8 µM
inactive: [4] | [8]

N#Cc1c(Cl)c(Cl)c(Cl)c(C#N)c1Cl
inactive: [1] | [4]
active: [3] 15.8 µM | [6] 3.46 µM | [8] 61.5 µM

CCC(C)(NC(=O)c1cc(Cl)c(C)c(Cl)c1)C(=O)CCl (configuration not stated)
inactive: [1] | [3] | [4] | [6] | [7] | [8]

O=C(O)CCCOc1ccc(Cl)cc1Cl
inactive: [1] | [3] | [4] | [6] | [8]

CC1(c2ccc(Oc3ccccc3)cc2)OC(=O)N(Nc2ccccc2)C1=O (configuration not stated)
inactive: [1] | [3] | [4] | [9] | [6] | [8]

Oc1ccc(Cl)cc1Cc1ccccc1
active: [1] 114 µM | [3] 118 µM | [6] 110 µM
inactive: [4] | [8]

O=S(=O)(O)C(F)(F)C(F)(F)C(F)(F)C(F)(F)C(F)(F)C(F)(F)C(F)(F)C(F)(F)F
inactive: [1] | [3] | [4] | [6] | [8]

COc1cc(OC)nc(NC(=O)NS(=O)(=O)c2cc(NC=O)ccc2C(=O)N(C)C)n1
inactive: [1] | [3] | [4] | [6] | [8]

O=C(O)COc1ccc(Cl)cc1Cl
inactive: [1] | [3] | [4] | [6] | [8]

CCC(C)(C)C(=O)OC1=C(c2ccc(Cl)cc2Cl)C(=O)OC12CCCCC2
inactive: [1] | [3] | [4] | [6] | [8]

CCS(=O)(=O)c1cccnc1S(=O)(=O)NC(=O)Nc1nc(OC)cc(OC)n1
inactive: [1] | [3] | [4] | [6] | [8]

[2H]C1([2H])[n+]2ccccc2-c2cccc[n+]2C1([2H])[2H]
inactive: [1] | [3] | [4] | [6] | [8]

O=C(O)C(F)(F)C(F)(F)C(F)(F)C(F)(F)C(F)(F)C(F)(F)C(F)(F)F
inactive: [1] | [3] | [4] | [6] | [8]

CC(C)OC(=O)Nc1cccc(Cl)c1
inactive: [1] | [3] | [4] | [6] | [8]

CC(C)N(C(=O)COc1nnc(C(F)(F)F)s1)c1ccc(F)cc1
inactive: [1] | [3] | [4] | [6] | [8]

Cc1cc(C)nc(NC(=O)NS(=O)(=O)c2ccccc2C(=O)OC2COC2)n1
inactive: [1] | [3] | [4] | [6] | [7] | [8]
